6 molecules from PubChem BioAssay (NCATS) can be followed below.

Experiment [1] in a line: OV-KATE Cancer Cell Toxicity qHTS against the NCATS CANVASS Library (AID 1347345). Further: potency means the concentration at half of the fitted maximal effect. The method, boiled down:
(§1)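 1000 cells/well seeded and rested 4 h at 37 °C before pin transfer of compounds in an 11-pnt series. Exposure 72 h at 37 °C/5% CO2; viability by CellTiter-Glo luminescence after 15 min at room temperature.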
(In general: qHTS replaces the single test concentration by a dilution series.)

A short description of experiment [2]: OV-SAHO Cancer Cell Toxicity qHTS against the NCATS CANVASS Library (AID 1347348). Further: nearly all actives have a fitted effect of over 55% in size. Further: potency means the concentration at half of the fitted maximal effect. In outline: as §1
A short description of experiment [3]: SW1088 Cancer Cell Toxicity qHTS against the NCATS CANVASS Library (AID 1347350). Further: nearly all actives have a fitted effect of over 75% in size. Further: potency means the concentration at half of the fitted maximal effect. In outline: as §1
Experiment [4] is described as follows: A2780 Cisplatin Sensitive Ovarian Cancer Cell Toxicity qHTS against the NCATS CANVASS Library (AID 1347353). Further: nearly all actives have a fitted effect of over 60% in size. Further: potency means the concentration at half of the fitted maximal effect. The method, boiled down: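 A2780 cisplatin-sensitive cells (750 per well) were seeded, left 4 h at 37 °C, then pin-dosed in an 11-point series. After 72 h at 37 °C/5% CO2, viability was measured as ATPLite luminescence.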
Experiment [5] is described as follows: HEK-293 Cancer Cell Toxicity qHTS against the NCATS CANVASS Library (AID 1347355). Further: nearly all actives have a fitted effect of over 65% in size. Further: potency means the concentration at half of the fitted maximal effect. In outline:
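Cells were seeded at 1000 per well and allowed to settle 4 hours at 37 degrees C before pin transfer of compounds as an 11-point series. Viability was read by CellTiter-Glo luminescence after 72 hours' exposure.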

The nature of experiment [6]: HEK293 24hr Apoptosis Induction qHTS against the NCATS CANVASS Library (AID 1347359). In outline: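 HEK293 cells, 500 per well, exposed to an 11-point compound series for 24 hours at 37 degrees C. Caspase 3/7 activity read by Caspase-Glo luminescence (DEVD substrate) after 15 min at room temperature.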
Experiment [7] in a line: KB-8-5-11 Cancer Cell Toxicity qHTS against the NCATS CANVASS Library (AID 1347364). Further: nearly all actives have a fitted effect of over 75% in size. Further: potency means the concentration at half of the fitted maximal effect. The method, boiled down:
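KB-8-5-11 cells (500/well) in DMEM + 10% FBS were exposed to compounds in an 11-point qHTS series for 72 hr at 37C, 5% CO2. Viability was read by CellTiter-Glo luminescence.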

Experiment [8] is described as follows: SDT Cancer Cell Toxicity qHTS against the NCATS CANVASS Library (AID 1347365). Further: nearly all actives have a fitted effect of over 60% in size. Further: potency means the concentration at half of the fitted maximal effect. The method, boiled down:
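SDT canine glioma cells (500 cells/well) were exposed to compounds in an 11-point series for 72 hr at 37C, 5% CO2; viability was read as ATP content by CellTiterGlo luminescence.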

Experiment [9] is described as follows: qHTS for ATAD5 Agonist screened against the NCATS CANVASS Library (AID 1347367).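 Further: luciferase reporter driven by ATAD5 which rises upon DNA damage.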 The method, boiled down:
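HEK293T cells stably carrying an ATAD5-controlled luciferase reporter (2000 cells/well) attached for 5 hr, then received compounds in an 11-point series for 16hr at 37C. Luminescence was read after a 30 min room-temperature reagent step.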

Experiment [10] is described as follows: G06 Cancer Cell Toxicity qHTS against the NCATS CANVASS Library (AID 1347368). Further: nearly all actives have a fitted effect of over 60% in size. Further: potency means the concentration at half of the fitted maximal effect. In outline: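 G06 dog glioma cells seeded at 500 cells/well were exposed to compounds (11-point qHTS series) for 72 hr at 37C, 5% CO2; viability read as ATP content by CellTiterGlo luminescence.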
A short description of experiment [11]: qHTS for Hypoxia signaling pathway (HIF-1) antagonists against the NCATS CANVASS Library (AID 1347374). Further: nearly all actives have a fitted effect of over 60% in size. Further: potency means the concentration at half of the fitted maximal effect. In outline: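 HRE-bla ME-180 cells (2,000/well, 0.5% dialyzed FBS) were pre-incubated 5 h, then given an 11-point compound series plus CoCl2 (60 uM solution as added) for 17 h at 37C. CCF4 β-lactamase read (ex 405, em 460/530 nm) after 2 h at RT.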
Experiment [12] in a line: DH5-alpha competent E. coli microbial cell viability qHTS against the NCATS CANVASS Library (AID 1347377). To be noted: outcome: dose series up to 46.1 µM unless noted. The method, boiled down:
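DH5-alpha E. coli suspension (0.9 OD culture diluted to 0.2 OD) exposed to compounds in an 11-point series, overnight at 37C, 5% CO2. Viability read as ATP by BacTiter-Glo luminescence after 20 min at room temperature.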

A short description of experiment [13]: Inflammasome Signaling qHTS Counterscreen: IL-1-beta AlphaLISA counterscreen against the NCATS CANVASS Library (AID 1347381).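 Further: cell-free check with purified IL-1β in medium and no THP-1 cells; series mostly up to about 57 µM.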 The method, boiled down:
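To flag interference with the AlphaLISA read-out, a known amount of purified IL-1-beta (4 pg) replaced cell supernatant. Detection used anti-IL-1-beta acceptor beads, biotinylated antibody and streptavidin donor beads at room temperature.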

A short description of experiment [14]: qHTS for Activators of p53 Stress Response Pathway screened against the NCATS CANVASS Library (AID 1347388). The method, boiled down:
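p53RE-bla HCT-116 cells (4000/well) were pre-incubated for 5 h, then treated with compound (11 points) for 16 h at 37C. After 2 h with CCF4, the 460/530 nm ratio gave reporter activation; CellTiter-Glo measured viability.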

A short description of experiment [15]: qHTS for activators of Nrf2/ARE signaling pathway screened against the NCATS CANVASS Library (AID 1347391). Further: nearly all actives have a fitted effect of over 60% in size. Further: potency means the concentration at half of the fitted maximal effect. In outline: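 ARE-bla HepG2 beta-lactamase reporter cells, 2000 cells/well, were preincubated 5 h, then exposed to compounds (11-point series) for 16 h at 37C. CCF4 fluorescence (ex 405, em 460/530 nm) after 2 h at room temperature.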
A short description of experiment [16]: qHTS for activators of dead-cell proteases activity screened against the NCATS CANVASS Library (AID 1347392).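 Further: luminescence from protease leaking out of membrane-damaged cells cleaving impermeant substrate; rising signal means more cytotoxicity.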 In outline:
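HepG2 cells, 2000/well, attached 18 h at 37C, then exposed to compounds (11-point qHTS) for 5 h. Dead-cell protease release read as luminescence from cell-impermeant AAF-aminoluciferin substrate after 15 min at room temperature.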

A short description of experiment [17]: qHTS for inhibitors of ER calcium dysfunction: SERCaMP assay screened against the NCATS CANVASS Library (AID 1347393). Further: nearly all actives have a fitted effect of over 40% in size. Further: potency means the concentration at half of the fitted maximal effect. In outline: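 SH-SY5Y GLuc-SERCaMP, 1000 cells/well, 4 h attach; cpd 16 h, 37C/5% CO2; thapsigargin (added as 6x 600 nM) 4 h; coelenterazine; luminescence. Reduced reporter release = ER Ca stabilization.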
Experiment [18] is described as follows: qHTS for inhibitors of Wild type Zika virus screened against the NCATS CANVASS Library (AID 1347396).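 Further: ATP luminescence of surviving cells so rescue from viral cell killing; series mostly up to about 46 µM.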 In outline:
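Vero 766 (African green monkey) cells, 1000 per well, attached overnight, then compounds were added in an 11-point series before wild-type Zika virus infection. After 72 h at 37C, cell viability was read as CellTiter Glo luminescence.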

Experiment [19] in a line: HPAF-II 12hr Apoptosis Induction qHTS against the NCATS CANVASS Library (AID 1347358). In outline:
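HPAF-II cells (500/well, DMEM + 10% FBS) were exposed to compounds for 12 hours at 37 degrees C. Caspase-3/7 activity was then read by Caspase-Glo 3/7 luminescence after 15 min at room temperature.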

Experiment [20] concerns the target Luciferin 4-monooxygenase (Photinus pyralis) (UniProt P08659). Nature of the experiment: Firefly luciferase counterscreen qHTS: Assay Interference Panel against the NCATS CANVASS Library (AID 1347363). Further: series mostly up to about 57 µM. In outline: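 Purified P. pyralis luciferase (0.04 ug/mL, 4x reagent) added to Tris-acetate buffer with 0.013 mM D-luciferin, 0.013 mM ATP and 13.3 mM Mg-acetate; compounds preincubated 15 min, then luminescence read after 5 min, RT.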

SMILES strings stand for the structures. Records with an inconclusive call do not appear. Active and inactive are the calls of the source. The call rests on the fitted dose curve; in most records, active means well fitted curve in the direction sought with a large enough effect; inconclusive means small, poorly fitted or top-dose-only effect, or another doubt; inactive means no such curve, though single readings can be large; an effect the other way counts as inactive or inconclusive.

Chain of Luciferin 4-monooxygenase (Photinus pyralis) (P08659 whole entry, looked up): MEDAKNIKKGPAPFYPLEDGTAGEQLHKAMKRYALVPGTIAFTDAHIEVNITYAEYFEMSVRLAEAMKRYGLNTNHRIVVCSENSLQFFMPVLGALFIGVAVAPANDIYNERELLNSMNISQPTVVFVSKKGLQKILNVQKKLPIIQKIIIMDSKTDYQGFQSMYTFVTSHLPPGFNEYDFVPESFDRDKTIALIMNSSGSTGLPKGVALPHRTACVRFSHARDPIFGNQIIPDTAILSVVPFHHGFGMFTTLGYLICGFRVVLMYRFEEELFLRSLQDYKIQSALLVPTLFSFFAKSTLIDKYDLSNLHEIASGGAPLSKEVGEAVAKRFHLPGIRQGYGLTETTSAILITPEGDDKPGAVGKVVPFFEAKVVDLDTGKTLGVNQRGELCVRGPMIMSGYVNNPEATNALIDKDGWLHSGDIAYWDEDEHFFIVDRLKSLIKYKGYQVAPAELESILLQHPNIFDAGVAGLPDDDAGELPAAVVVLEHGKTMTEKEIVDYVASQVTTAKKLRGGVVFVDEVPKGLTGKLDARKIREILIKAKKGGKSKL

As to `O=Cc1ccc2n1C[C@]1(C[C@H](O)[C@@H](CO)O1)OC2`, the Potency result in [1], in experiment [2], in experiment [3], in experiment [4], in experiment [5] and in [6] was “inactive” in each case. Moreover, the Potency entry in [7], in experiment [8], in experiment [9], in [10], in experiment [11] and in experiment [14] was “inactive” in each case. The Potency entry in experiment [15], in experiment [16] and in [17] was “inactive” in each case. Besides, the molecule was classed as inactive in experiment [12], in experiment [13] and in [18].

As for `CC(C)=CCCC(C)(O)[C@H]1CC=C(C)C(O)C1` (some centres not stated), the Potency entry in [1], in experiment [2], in experiment [3], in [4], in experiment [5] and in experiment [6] was “inactive” in each case. Besides, the Potency result in experiment [7], in experiment [8], in [9], in experiment [10], in experiment [11] and in [14] was “inactive” in each case. The Potency entry in [15], in experiment [16] and in experiment [17] was “inactive” throughout. Besides, the result in [12] and in [18] was inactive.

In the case of `COc1cc2oc3ccccc3c(=O)c2cc1OC`, the Potency entry in experiment [1], in [2], in experiment [3], in [19], in experiment [6] and in experiment [9] was “inactive” in each case. In experiment [11], the Potency result was “inactive”. The molecule was called inactive in experiment [12], in experiment [13] and in experiment [18]. Also, the Potency in experiment [15] is 3410 nM (active).

On to `C=C[C@@]1(C)CC[C@@H]([C@H](C)C(C)=O)O1`, for which the Potency result in [1], in experiment [2], in [3], in experiment [4], in experiment [5] and in experiment [19] was “inactive” each time. Moreover, the Potency result in experiment [6], in [20], in experiment [7], in experiment [8], in [9] and in experiment [10] was “inactive” in each case. Also, the Potency result in experiment [11], in experiment [14], in experiment [15], in experiment [16] and in experiment [17] was “inactive” in each case. Moreover, the molecule was called inactive in experiment [12], in [13] and in [18].

For the molecule `COC(=O)[C@@]12Oc3cccc(O)c3C(O)=C1C(=O)C[C@H](C)[C@H]2O`, the Potency result in experiment [1], in experiment [2], in experiment [3], in experiment [4], in [5] and in experiment [19] was “inactive” throughout. Besides, the Potency result in [6], in experiment [20], in [7], in experiment [8], in [9] and in experiment [10] was “inactive” each time. Also, the Potency result in experiment [14] and in experiment [16] was “inactive” throughout. In [18], the result was inactive.

In the case of `C=C(C)C(=O)O[C@H]1C[C@@]2(C)OC(=CC2=O)/C(C)=C\[C@H]2OC(=O)C(=C)[C@H]12`, the Potency is 2110 nM (active) in experiment [1]; 5290 nM (active) in experiment [2]; 6680 nM (active) in [3]; 662 nM (active) in [4]; 1050 nM (active) in experiment [5]; 2960 nM (active) in experiment [7]. For the same molecule, the Potency is 1660 nM (active) in experiment [8], 2090 nM (active) in experiment [10], 1670 nM (active) in [11] and 216 nM (active) in experiment [17]. Further, the Potency entry in experiment [19], in [20], in experiment [9] and in [14] was “inactive” each time. The molecule was classed as inactive in experiment [12] and in experiment [13].
